Screening results: PubChem, National Center for Advancing Translational Sciences (NCATS)
DT40 TDP1 CPT: DT40-hTDP1 cell growth loss with CPT | AID 686979 | chicken DT40 Tdp1-/-;hTDP1 cells + 20 nM CPT, ATP luminescence, 48 h | 420,000 tested, 12% active | Potency, µM (highest dose often 46.2 µM), without a hit: at the top dose activity change, negative = growth inhibition, actives largely listed as inhibitors; further: potency means the concentration at half of the fitted maximal effect; nearly all actives have a fitted effect of over 55% in size
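Chicken DT40 Tdp1-/- cells stably complemented with human TDP1 were seeded at 400 cells/well in medium containing 20 nM camptothecin, exposed to pin-transferred compounds, and grown at 37 °C for at least 48 hr. Viability was read as ATP luminescence.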
IL1B secr inh: blocks inflammasome-driven IL-1 beta release; THP-1 LPS/ATP IL-1B secretion, AlphaLISA, 16 h; active compounds read low; activity change, % at 57.5 µM; 360,000 tested, 4.7% active; AID 743279; in the data active means activity change below about -50%; inconclusive means mostly about -30% to -49%
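Secreted IL-1B measured by AlphaLISA bead assay after 16 h compound exposure of THP-1 cells; compounds (final up to 57.5 uM) added 1 h before LPS (250 ng/mL) and ATP (1.25 mM) stimulation; lower signal means less secretion.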
LDHA block: inhibitors of human lactate dehydrogenase A. P00338. purified LDHA, NADH/diaphorase-resazurin fluorescence; active compounds read low. activity change, % (values are at about 110 or 230 µM). 480,000 tested, 0.15% active; in the data active means activity change below about -30%; inconclusive means mostly about -25% to -30%;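 further: plate controls were DMSO wells for no effect and wells without enzyme for full effect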
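Resorufin fluorescence (ex540/em590), read at 0 and 20 min after diaphorase/resazurin addition, reports the NADH left after a 5 min room-temperature reaction of 2 nM human LDH5 with 0.06 mM NADH and 0.2 mM pyruvate.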
DT40 TDP1 no CPT: qHTS for Inhibitors of human tyrosyl-DNA phosphodiesterase 1 (TDP1): qHTS in cells in absence of CPT; 420,000 tested, 15% active; DT40 Tdp1-/- hTDP1 cells, no CPT, ATP luminescence, 48 h; Potency, µM (titrated, usually from 46.2 µM), inactives show at the highest dose activity change, negative = growth inhibition, hits mostly inhibitors; AID 686978, 2013; further: potency means the concentration at half of the fitted maximal effect; nearly all actives have a fitted effect of over 55% in size
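Growth of hTDP1-complemented DT40 Tdp1-knockout cells is measured by ATP luminescence after at least 48 hr compound exposure at 37 °C, with DMSO substituting for the 20 nM CPT used in the parallel screen.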
RORg inh: inhibitors of mouse ROR gamma transcriptional activity. AID 2551. 310,000 tested, 5.4% active. Potency, µM (highest dose often 53.6 µM), without a hit: at the top dose activity change, negative = inhibition, most hits filed as inhibitors. P51450. Drosophila S2 Gal4-RORgamma UAS-luciferase reporter, 20 h; further: potency means the concentration at half of the fitted maximal effect; nearly all actives have a fitted effect of over 60% in size
Target sequence (P51450 whole entry, looked up, the tested form may be a part): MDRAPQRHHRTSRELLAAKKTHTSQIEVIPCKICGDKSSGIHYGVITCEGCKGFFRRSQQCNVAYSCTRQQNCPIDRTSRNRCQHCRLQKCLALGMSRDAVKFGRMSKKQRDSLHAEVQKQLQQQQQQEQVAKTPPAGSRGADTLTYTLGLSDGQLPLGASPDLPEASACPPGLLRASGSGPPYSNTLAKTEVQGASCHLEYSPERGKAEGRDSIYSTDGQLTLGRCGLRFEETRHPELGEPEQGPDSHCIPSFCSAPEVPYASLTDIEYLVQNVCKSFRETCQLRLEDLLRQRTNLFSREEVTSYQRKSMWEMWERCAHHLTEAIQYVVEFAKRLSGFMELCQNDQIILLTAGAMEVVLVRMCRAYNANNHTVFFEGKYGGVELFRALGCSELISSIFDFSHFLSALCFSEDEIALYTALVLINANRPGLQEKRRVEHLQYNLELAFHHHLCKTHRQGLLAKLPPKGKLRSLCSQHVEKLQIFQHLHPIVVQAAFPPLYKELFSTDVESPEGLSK
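Drosophila S2 cells stably expressing Gal4-DBD/mouse RORγ fusion under metallothionein promoter plus UAS-luciferase; compound 1 h, then 700 uM CuSO4 induction for 20 h at ambient temperature; inhibition read as reduced luminescence.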
VP16 counter: counter-screen for ROR gamma inhibitors: Gal4-VP16 reporter | Drosophila S2 Gal4-VP16 UAS-luciferase, luminescence, 20 h | 310,000 tested, 3.5% active | Potency, µM (highest dose often 53.6 µM), inactives show at the top dose activity, negative = inhibition, usual class: inhibitors;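 further: Gal4-VP16 expression switched on by copper sulfate through the metallothionein promoter; potency means the concentration at half of the fitted maximal effect; nearly all actives have a fitted effect of over 50% in size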
Starred values were filed as active, the others as inactive; ? = inconclusive; . = no result shown; [ ] = another dose, or the depositor's remark. Compounds with a hit are over-represented: about 18% of the library has one in this group of screens. Unless noted, the call rests on the fitted dose curve; in most records, active means well fitted curve in the direction sought with a large enough effect; inconclusive means small, poorly fitted or top-dose-only effect, or another doubt; inactive means no such curve, though single readings can be large; an effect the other way counts as inactive or inconclusive. Unless noted, on the % scale 0 is the no-effect control and ±100 the full control effect.

SMILES	DT40 TDP1 CPT	IL1B secr inh	LDHA block	DT40 TDP1 no CPT	RORg inh	VP16 counter
CC12CC[C@H]3[C@@H](CCC4(O)CC(O)CCC34/C=N/O)C1(O)CCC2C1=CC(=O)OC1 (stereo partly specified)	.	.	0.9	.	.	.
C=CCc1ccccc1OCCn1c(C2CC(=O)N(Cc3ccc(F)cc3)C2)nc2ccccc21 (stereo unspecified)	16.4µM*	.	1.6	?	.	.
CCN(CC)c1ccc(N=Cc2c(O)n(Cc3ccccc3)c(=O)[nH]c2=O)cc1	16.4µM*	25.0	5.6	9.2µM*	-2.8%	-17.3%
Cc1ccc(S(=O)(=O)NP(=O)(Oc2ccccc2)Oc2ccccc2)cc1	16.3%	0.0	-10.4	-2.0%	1.4%	5.8%
COc1ccc(C(=O)OC2CCN(C)CC2)cc1	9.3%	16.6	0.0	7.0%	12.6µM*	-22.9%
COc1cc([C@@H]2c3cc4c(cc3[C@H](O)[C@H]3COC(=O)[C@@H]23)OCO4)cc(OC)c1OC	0.0708µM*	.	1.7	0.0251µM*	.	.
COc1cccc(CN2CCN(C)CC2)c1OC	.	.	-1.4	.	.	.
COc1ccc(S(=O)(=O)N2c3ccc(F)cc3CCC2C)cc1 (stereo unspecified)	0.92µM*	53.5	-1.0	0.581µM*	.	.
Cc1ccc(Cn2nc(C)c(C(=O)NCc3cc(Cl)c4c(c3)OCCCO4)c2C)cc1	.	.	3.1	.	.	.
COC(C)C(O)(C(=O)OC1=CCN2CC[C@H](O)[C@H]12)C(C)C (stereo partly specified)	10.6µM*	.	.	21.1µM*	-11.2%	2.0%
CCCCn1c(N)c(C(=O)NCc2cccs2)c2nc3ccccc3nc21	-18.1%	-58.0*	9.6	?	11.8%	-8.1%
C=C(CC1(CNP(=O)(c2ccccc2)c2ccccc2)CC1)c1ccccc1	.	.	.	.	20.8%	-7.5%
Cc1ccc(S(=O)(=O)Nc2ccc3ncccc3c2[N+](=O)[O-])cc1	-4.9%	-6.6	3.1	?	.	.
CCN(CC(=O)Nc1ccc(C#N)c(Cl)c1)CC(=O)NC(C)(C)C	?	-13.8	5.4	23.1µM*	11.0%	3.3%[10 µM]
COc1ccc(C(=O)NC(=S)NNC(=O)c2cccnc2)cc1	?	31.5	2.0	?	15.8µM*	-12.6%
CCCOP(=O)(OCCC)C(Nc1cccc(C(F)(F)F)c1)c1ccc(C)cc1 (stereo unspecified)	?	-2.0	4.7	23.1µM*	-20.2%	?
CC(Oc1ccccc1)C(=O)NN (stereo unspecified)	.	.	-1.2	.	.	.
O=C(CN1CCCCC1)NCC(=O)Nc1ccc(Br)cc1C(=O)c1ccccc1	16.4µM*	22.6	1.8	18.4µM*	20.7%	-7.0%
CC(=O)c1c(C)n(Cc2ccccc2)c2ccc(O)cc12	16.4µM*	-29.5	-8.2	18.4µM*	19.0%	-9.1%
CCCC(=O)c1cn(Cc2ccccc2C#N)c2ccccc12	.	.	-7.8	.	.	.
O=C(c1ccccc1)N1CCN(c2ccccc2)CC1	-24.0%	-6.5	-8.1	23.1µM*	.	.
CCCCn1c(=O)c(C(=O)Nc2nc3ccccc3[nH]2)c(O)c2ccccc21	.	.	.	.	13.6%	-5.4%
CC(=O)CC(c1ccccc1)c1c(O)c2ccc(O)cc2oc1=O (stereo unspecified)	.	.	.	.	-12.2%	-7.1%
O=C(NCC1=C(c2cccc3ccccc23)C[C@@H]2CC[C@H]1N2Cc1ccco1)c1ccncc1	23.1µM*	-18.9	2.3	25.9µM*	.	.
CCc1ccc(CNC(=O)c2ccc3c(c2)N=C(C)c2cc(C)ccc2S3)cc1	11.6µM*	.	5.7	5.8µM*	.	.
SMILES	DT40 TDP1 CPT	IL1B secr inh	LDHA block	DT40 TDP1 no CPT	RORg inh	VP16 counter
C=CCN(CC(=O)c1sc(C(=O)OCC)nc1C)c1cccc(Br)c1	?	26.4	-0.2	?	.	.
CCOc1cc2c(cc1OCC)-n1cccc1C(c1ccccc1F)NC2 (stereo unspecified)	?	?	0.1	18.4µM*	-7.9%	1.8%
COc1cc(CN2CCN(C(=O)COc3ccc4ccccc4c3)CC2)cc(OC)c1O	.	.	37.4	.	.	.
C[N+]1(C)CCc2cc3c(cc2C1C1OC(=O)c2c1ccc1c2OCO1)OCO3 (stereo unspecified)	.	.	.	.	-4.4%	-4.9%
COc1ccc(C2C=C(c3ccccc3)Nc3nc(NC(=O)/C=C/c4ccccc4Cl)nn32)cc1 (stereo unspecified)	5.17µM*	.	0.8	3.66µM*	.	.
COc1ccc(CCNC(=O)c2c(N)n(CCN3CCOCC3)c3nc4ccccc4nc23)cc1OC	14.6µM*	?	6.2	13µM*	21.2%	-28.2%
COc1ccc(CN2Cc3cc(N4CCOCC4)ccc3-n3nncc3C2)cc1	20.6µM*	-21.7	-2.9	?	.	.
CCOP(=O)(OCC)C(Nc1cc(Cl)cc(Cl)c1)c1cccc(O)c1 (stereo unspecified)	?	?	-1.6	?	25.8%	2.5%
Cc1ccc2c(c1)C1CN(C)CCC1N2C(=O)c1ccco1 (stereo unspecified)	-17.5%	0.2	1.2	-8.3%	-1.3%	0.5%
